Reference: PubChem BioAssay (EPA / NIEHS)
Records with an inconclusive call do not appear. Activity calls are given as the source filed them. The calls were made as follows: active = hit-call score of the fitted dose curve at least 0.9, where 1 is the maximum; inconclusive = response in the unintended direction; inactive = score below 0.9.

Experiments:
[1] = target: Androgen receptor (Homo sapiens) (UniProt P10275); assay: ATG_AR_TRANS: Attagene TRANS-FACTORIAL HepG2 Assay for human Androgen Receptor (AR) (AID 2282973); details: HepG2 Attagene TRANS-FACTORIAL AR reporter transcription
Sequence of Androgen receptor (Homo sapiens) (P10275 whole entry, looked up, the tested form may be a part): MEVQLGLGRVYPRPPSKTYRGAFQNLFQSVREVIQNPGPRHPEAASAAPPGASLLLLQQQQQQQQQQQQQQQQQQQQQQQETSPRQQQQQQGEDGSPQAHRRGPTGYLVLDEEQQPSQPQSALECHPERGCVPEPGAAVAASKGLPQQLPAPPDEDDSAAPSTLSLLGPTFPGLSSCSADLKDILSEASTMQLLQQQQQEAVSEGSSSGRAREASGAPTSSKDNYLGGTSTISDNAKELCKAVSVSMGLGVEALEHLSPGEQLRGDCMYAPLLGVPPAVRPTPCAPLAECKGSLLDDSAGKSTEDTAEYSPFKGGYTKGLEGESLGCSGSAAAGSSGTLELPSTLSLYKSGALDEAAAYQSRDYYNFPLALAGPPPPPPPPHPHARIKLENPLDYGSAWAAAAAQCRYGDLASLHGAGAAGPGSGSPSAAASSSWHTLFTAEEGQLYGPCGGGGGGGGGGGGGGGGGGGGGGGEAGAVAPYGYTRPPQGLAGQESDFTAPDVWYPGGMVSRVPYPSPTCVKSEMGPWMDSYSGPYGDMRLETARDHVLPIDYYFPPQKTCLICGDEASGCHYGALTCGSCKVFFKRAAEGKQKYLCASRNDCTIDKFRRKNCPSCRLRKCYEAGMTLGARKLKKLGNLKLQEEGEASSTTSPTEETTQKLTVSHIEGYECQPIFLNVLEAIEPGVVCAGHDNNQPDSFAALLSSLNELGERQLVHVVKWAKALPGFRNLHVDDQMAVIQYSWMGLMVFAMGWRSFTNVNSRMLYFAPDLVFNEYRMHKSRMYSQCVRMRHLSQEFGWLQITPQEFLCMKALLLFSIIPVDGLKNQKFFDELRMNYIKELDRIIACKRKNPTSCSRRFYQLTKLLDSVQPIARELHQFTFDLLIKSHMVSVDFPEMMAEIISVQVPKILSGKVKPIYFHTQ
Summary of the method: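 HepG2 cells transiently transfected with AR-Gal4 chimera and GAL4-UAS reporter units; chemical exposure 24 h. Reporter mRNA quantified by RT-PCR with fluorescent labelling and capillary electrophoresis; gain-of-signal fitted against DMSO.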

[2] = target: human Mitogen-Activated Protein Kinase 1 (MAPK 1), MAPK1 (gene 5594) (UniProt P28482); assay: NVS_ENZ_hMAPK1: NovaScreen (NVS) Enzymatic Assay for human Mitogen-Activated Protein Kinase 1 (MAPK 1) (AID 2283175)
Sequence of human Mitogen-Activated Protein Kinase 1 (MAPK 1), MAPK1 (gene 5594) (P28482 whole entry, looked up): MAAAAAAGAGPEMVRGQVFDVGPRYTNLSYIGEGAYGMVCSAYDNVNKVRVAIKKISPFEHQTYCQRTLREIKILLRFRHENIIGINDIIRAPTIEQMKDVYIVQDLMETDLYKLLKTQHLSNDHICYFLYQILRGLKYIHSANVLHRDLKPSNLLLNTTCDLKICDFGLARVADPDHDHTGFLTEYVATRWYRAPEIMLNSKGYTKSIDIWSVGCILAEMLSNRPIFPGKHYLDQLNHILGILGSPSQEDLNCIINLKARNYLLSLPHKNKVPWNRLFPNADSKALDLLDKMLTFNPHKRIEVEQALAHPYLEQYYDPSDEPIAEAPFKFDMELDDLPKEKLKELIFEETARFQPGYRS
Summary of the method: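 Cell-free recombinant human MAPK1 enzymatic assay, fluorescence/electrophoretic mobility shift read at 1 h; loss of signal vs DMSO. Primary screen in duplicate at 25 uM; actives (e.g. ≥30% inhibition) run as concentration-response up to 50 uM.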

[3] = target: human AMP-activated Protein Kinase, alpha 1 (AMPKa1), PRKAA1 (gene 5562) (UniProt Q13131); assay: NVS_ENZ_hAMPKa1: NovaScreen (NVS) Enzymatic Assay for human AMP-activated Protein Kinase, alpha 1 (AMPKa1) (AID 2283130)
Sequence of human AMP-activated Protein Kinase, alpha 1 (AMPKa1), PRKAA1 (gene 5562) (Q13131 whole entry, looked up): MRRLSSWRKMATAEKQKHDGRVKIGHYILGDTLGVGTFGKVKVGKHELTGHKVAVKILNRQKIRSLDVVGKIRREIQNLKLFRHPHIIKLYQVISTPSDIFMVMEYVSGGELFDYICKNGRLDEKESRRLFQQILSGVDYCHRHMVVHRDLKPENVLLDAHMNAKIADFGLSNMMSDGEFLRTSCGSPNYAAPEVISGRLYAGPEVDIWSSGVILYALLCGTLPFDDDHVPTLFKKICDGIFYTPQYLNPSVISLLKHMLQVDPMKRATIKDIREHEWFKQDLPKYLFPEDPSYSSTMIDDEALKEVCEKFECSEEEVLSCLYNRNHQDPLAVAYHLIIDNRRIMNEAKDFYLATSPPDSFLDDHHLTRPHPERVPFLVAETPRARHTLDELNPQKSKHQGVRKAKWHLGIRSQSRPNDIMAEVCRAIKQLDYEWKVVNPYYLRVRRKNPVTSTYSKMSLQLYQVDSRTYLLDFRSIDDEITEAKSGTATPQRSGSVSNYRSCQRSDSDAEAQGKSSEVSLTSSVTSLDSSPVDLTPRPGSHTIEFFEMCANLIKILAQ
Summary of the method: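 Compounds were screened in duplicate at 25 uM, and those reaching ~30% inhibition were titrated up to 50 uM. The enzyme was recombinant human AMPKα1, and kinase turnover was read by fluorescence/mobility shift 1 h post-dosing as loss of signal versus DMSO.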

[4] = target: human Fibroblast Growth Factor Receptor 1 (FGFR1), FGFR1 (gene 2260) (UniProt P11362); assay: NVS_ENZ_hFGFR1: NovaScreen (NVS) Enzymatic Assay for human Fibroblast Growth Factor Receptor 1 (FGFR1) (AID 2283159);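 as to AC50: hits lower the signal so potencies describe inhibitors of the kinase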
Sequence of human Fibroblast Growth Factor Receptor 1 (FGFR1), FGFR1 (gene 2260) (P11362 whole entry, looked up): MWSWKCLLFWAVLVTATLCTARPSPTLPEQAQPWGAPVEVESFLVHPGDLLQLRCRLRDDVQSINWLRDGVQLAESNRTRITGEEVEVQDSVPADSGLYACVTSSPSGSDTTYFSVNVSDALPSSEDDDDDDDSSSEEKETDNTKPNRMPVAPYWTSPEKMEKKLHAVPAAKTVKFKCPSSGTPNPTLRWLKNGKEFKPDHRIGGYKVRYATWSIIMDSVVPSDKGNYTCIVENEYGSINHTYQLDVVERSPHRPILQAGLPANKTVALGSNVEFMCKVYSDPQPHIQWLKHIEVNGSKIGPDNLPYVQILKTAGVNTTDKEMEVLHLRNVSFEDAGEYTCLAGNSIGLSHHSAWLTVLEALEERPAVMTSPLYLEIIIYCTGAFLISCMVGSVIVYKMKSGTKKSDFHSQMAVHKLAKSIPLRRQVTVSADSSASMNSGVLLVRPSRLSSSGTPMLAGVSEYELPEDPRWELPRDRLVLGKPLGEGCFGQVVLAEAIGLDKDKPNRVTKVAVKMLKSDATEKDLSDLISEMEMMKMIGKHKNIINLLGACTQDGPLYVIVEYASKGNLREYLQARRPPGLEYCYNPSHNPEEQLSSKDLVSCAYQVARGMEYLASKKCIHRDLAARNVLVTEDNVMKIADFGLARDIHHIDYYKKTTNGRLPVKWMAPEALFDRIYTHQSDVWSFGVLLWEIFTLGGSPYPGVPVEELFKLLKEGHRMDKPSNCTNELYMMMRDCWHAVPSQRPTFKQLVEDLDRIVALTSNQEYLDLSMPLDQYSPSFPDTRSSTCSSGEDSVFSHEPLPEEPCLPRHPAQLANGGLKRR
Summary of the method: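 Cell-free recombinant kinase with fluorescent substrate, product separated by electrophoretic mobility shift; read 1 hour after dosing, loss of signal relative to DMSO. Initial screen in duplicate at 25 uM, actives followed in concentration series.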

[5] = target: human IkappaB Kinase alpha (IKKa), CHUK (gene 1147) (UniProt O15111); assay: NVS_ENZ_hIKKa: NovaScreen (NVS) Enzymatic Assay for human IkappaB Kinase alpha (IKKa) (AID 2283167)
Summary of the method: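 Compounds first run in duplicate at 25 uM, those meeting threshold (e.g. 30% inhibition) retested to maximum 50 uM. Enzyme activity of recombinant IKKa measured by fluorescence with electrophoretic mobility shift separation, 1 hour post-dosing, DMSO baseline.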

[6] = target: human Matrix Metalloproteinase-1 (MMP1), MMP1 (gene 4312) (UniProt P03956); assay: NVS_ENZ_hMMP1: NovaScreen (NVS) Enzymatic Assay for human Matrix Metalloproteinase-1 (MMP1) (AID 2283181)
Summary of the method: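 Cell-free fluorescent substrate assay of human MMP1, read after 1 h. A single 25 uM duplicate screen was followed by concentration series to a maximum of 50 uM for actives meeting threshold; inhibition analysed against DMSO baseline.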

[7] = target: human Phosphatase and Tensin Homolog (PTEN), PTEN (gene 5728) (UniProt P60484); assay: NVS_ENZ_hPTEN: NovaScreen (NVS) Enzymatic Assay for human Phosphatase and Tensin Homolog (PTEN) (AID 2283203)
Summary of the method: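 Loss of fluorescent product signal after mobility-shift separation reports PTEN activity, recombinant human enzyme, 1 h after compound addition. Single 25 uM duplicate screen, then concentration-response on actives; DMSO baseline.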

[8] = target: human Raf-1 Proto-Oncogene, serine/threonine Kinase (RAF1), RAF1 (gene 5894) (UniProt P04049); assay: NVS_ENZ_hRAF1: NovaScreen (NVS) Enzymatic Assay for human Raf-1 Proto-Oncogene, serine/threonine Kinase (RAF1) (AID 2283216)
Sequence of human Raf-1 Proto-Oncogene, serine/threonine Kinase (RAF1), RAF1 (gene 5894) (P04049 whole entry, looked up): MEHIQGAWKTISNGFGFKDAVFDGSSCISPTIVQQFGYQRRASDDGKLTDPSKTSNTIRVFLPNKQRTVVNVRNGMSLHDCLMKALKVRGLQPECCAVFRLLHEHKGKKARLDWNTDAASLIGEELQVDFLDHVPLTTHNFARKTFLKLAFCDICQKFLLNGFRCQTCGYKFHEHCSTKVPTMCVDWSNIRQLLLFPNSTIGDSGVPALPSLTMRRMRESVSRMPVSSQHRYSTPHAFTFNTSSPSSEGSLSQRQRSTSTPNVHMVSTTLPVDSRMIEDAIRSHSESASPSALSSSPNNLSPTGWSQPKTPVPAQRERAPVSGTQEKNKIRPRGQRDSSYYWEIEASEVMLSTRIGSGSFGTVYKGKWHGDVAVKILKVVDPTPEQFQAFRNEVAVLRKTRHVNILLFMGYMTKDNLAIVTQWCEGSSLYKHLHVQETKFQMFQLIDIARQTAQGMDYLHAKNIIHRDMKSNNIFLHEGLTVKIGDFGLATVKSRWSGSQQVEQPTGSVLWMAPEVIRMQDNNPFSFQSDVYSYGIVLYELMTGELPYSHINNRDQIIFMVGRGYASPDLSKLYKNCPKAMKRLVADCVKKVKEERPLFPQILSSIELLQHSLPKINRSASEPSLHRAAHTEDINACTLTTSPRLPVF
Summary of the method: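 Single-point screening at 25 uM (duplicate), followed by singleton concentration-response to 50 uM maximum for chemicals exceeding threshold. Enzyme activity from fluorescent substrate-product mobility-shift separation after 1 h, relative to DMSO.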

[9] = target: human Tyrosine Protein Kinase Receptor Tie-2 (Tie2), TEK (gene 7010) (UniProt Q02763); assay: NVS_ENZ_hTie2: NovaScreen (NVS) Enzymatic Assay for human Tyrosine Protein Kinase Receptor Tie-2 (Tie2) (AID 2283225)
Sequence of human Tyrosine Protein Kinase Receptor Tie-2 (Tie2), TEK (gene 7010) (Q02763 whole entry, looked up): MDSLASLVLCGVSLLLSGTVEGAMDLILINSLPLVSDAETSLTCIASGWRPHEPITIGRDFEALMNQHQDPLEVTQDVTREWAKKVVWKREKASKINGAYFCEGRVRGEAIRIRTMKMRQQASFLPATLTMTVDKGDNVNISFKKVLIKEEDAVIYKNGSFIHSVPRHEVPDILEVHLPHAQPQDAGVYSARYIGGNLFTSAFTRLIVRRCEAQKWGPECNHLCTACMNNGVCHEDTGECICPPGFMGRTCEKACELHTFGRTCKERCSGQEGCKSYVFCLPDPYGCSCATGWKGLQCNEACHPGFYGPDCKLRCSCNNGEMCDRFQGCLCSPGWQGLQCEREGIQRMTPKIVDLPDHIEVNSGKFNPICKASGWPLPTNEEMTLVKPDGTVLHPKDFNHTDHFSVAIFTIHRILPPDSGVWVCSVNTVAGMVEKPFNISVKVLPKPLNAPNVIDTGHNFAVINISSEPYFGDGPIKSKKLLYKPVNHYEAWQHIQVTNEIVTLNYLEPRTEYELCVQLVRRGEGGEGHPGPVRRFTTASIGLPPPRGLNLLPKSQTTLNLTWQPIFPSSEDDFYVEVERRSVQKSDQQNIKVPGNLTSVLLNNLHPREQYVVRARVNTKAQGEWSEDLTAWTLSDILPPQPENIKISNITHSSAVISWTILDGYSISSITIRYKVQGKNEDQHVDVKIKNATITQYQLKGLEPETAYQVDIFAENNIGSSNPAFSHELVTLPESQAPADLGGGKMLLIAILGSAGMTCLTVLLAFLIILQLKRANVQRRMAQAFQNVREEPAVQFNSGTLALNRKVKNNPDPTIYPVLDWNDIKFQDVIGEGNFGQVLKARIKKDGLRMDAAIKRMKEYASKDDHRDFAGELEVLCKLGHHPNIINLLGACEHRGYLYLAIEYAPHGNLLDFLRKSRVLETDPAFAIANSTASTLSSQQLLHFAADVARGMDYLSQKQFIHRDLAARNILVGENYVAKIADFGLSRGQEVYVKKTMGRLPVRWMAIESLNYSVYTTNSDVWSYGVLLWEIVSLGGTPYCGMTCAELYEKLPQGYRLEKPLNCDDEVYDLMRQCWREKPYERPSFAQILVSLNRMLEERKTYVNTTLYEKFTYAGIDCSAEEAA
Summary of the method: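 Substrate and product were separated by mobility shift and detected by fluorescence after a 1-hour reaction with recombinant Tie2. Chemicals passing a 25 uM single-point screen were titrated to a maximum of 50 uM. Results were normalized to DMSO baseline.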

[10] = target: rat Adenylate Cyclase, Forskolin Stimulated, Adcy5 (gene 64532) (UniProt Q04400); assay: NVS_ENZ_rACFSKBinding: NovaScreen (NVS) Enzymatic Assay for rat Adenylate Cyclase, Forskolin Stimulated (AID 2283232)
Summary of the method: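 Chemicals were first tested at 25 uM in duplicate, then hits run as concentration series with top concentration 50 uM. Enzyme source was rat forebrain membranes; radiometric filter read-out after 1 h, referenced to DMSO.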

[11] = system: rat Monoamine Oxidase, MAO-A, Peripheral (MAOAP), gene 29253; assay: NVS_ENZ_rMAOAP: NovaScreen (NVS) Enzymatic Assay for rat Monoamine Oxidase, MAO-A, Peripheral (MAOAP) (AID 2283237)
Summary of the method: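 Scintillation counting tracked MAO-A activity in a cell-free rat liver mitochondrial membrane prep, read 1.17 hours after compound addition. Single-point duplicate testing at 25 uM preceded concentration-response follow-up; activity was fitted relative to DMSO.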

[12] = target: rat Monoamine Oxidase, MAO-B, Peripheral (MAOBP), Maob (gene 25750) (UniProt P19643); assay: NVS_ENZ_rMAOBP: NovaScreen (NVS) Enzymatic Assay for rat Monoamine Oxidase, MAO-B, Peripheral (MAOBP) (AID 2283242)
[13] = system: rat Monoamine Oxidase, MAO-A, Central (MAOAC), gene 29253; assay: NVS_ENZ_rMAOAC: NovaScreen (NVS) Enzymatic Assay for rat Monoamine Oxidase, MAO-A, Central (MAOAC) (AID 2283243);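 also: potency refers to inhibition seen as signal drop below DMSO baseline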
Summary of the method: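 Lysate-based radiometric enzyme assay using rat brain tissue; 1.5 h treatment; 25 uM single-point duplicate screen, concentration-response follow-up; loss of signal versus DMSO.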

[14] = target: rat Corticotropin Releasing Factor Receptor (CRF), Crhr1 (gene 58959) (UniProt P35353); assay: NVS_GPCR_rCRF: NovaScreen (NVS) G Protein-Coupled Receptor Assay for rat Corticotropin Releasing Factor Receptor (CRF) (AID 2283300)
Summary of the method: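 Single-concentration (25 uM, duplicate) radioligand binding on rat cortical membrane preparations, counted by scintillation after 2 h. Activity scored as signal loss relative to DMSO negative control.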

[15] = target: human Caspase 2 (CASP2), CASP2 (gene 835) (UniProt P42575); assay: NVS_ENZ_hCASP2: NovaScreen (NVS) Enzymatic Assay for human Caspase 2 (CASP2) (AID 2283135)
Summary of the method: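 Single-point duplicate testing at 25 uM preceded concentration series topping at 50 uM. Activity of the recombinant E. coli-derived protease was followed by fluorescent substrate cleavage 1 h post-dosing, relative to DMSO.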

[16] = target: human Acetylcholinesterase (AChE), ACHE (gene 43) (UniProt P22303); assay: NVS_ENZ_hAChE: NovaScreen (NVS) Enzymatic Assay for human Acetylcholinesterase (AChE) (AID 2283129)
Sequence of human Acetylcholinesterase (AChE), ACHE (gene 43) (P22303 whole entry, looked up): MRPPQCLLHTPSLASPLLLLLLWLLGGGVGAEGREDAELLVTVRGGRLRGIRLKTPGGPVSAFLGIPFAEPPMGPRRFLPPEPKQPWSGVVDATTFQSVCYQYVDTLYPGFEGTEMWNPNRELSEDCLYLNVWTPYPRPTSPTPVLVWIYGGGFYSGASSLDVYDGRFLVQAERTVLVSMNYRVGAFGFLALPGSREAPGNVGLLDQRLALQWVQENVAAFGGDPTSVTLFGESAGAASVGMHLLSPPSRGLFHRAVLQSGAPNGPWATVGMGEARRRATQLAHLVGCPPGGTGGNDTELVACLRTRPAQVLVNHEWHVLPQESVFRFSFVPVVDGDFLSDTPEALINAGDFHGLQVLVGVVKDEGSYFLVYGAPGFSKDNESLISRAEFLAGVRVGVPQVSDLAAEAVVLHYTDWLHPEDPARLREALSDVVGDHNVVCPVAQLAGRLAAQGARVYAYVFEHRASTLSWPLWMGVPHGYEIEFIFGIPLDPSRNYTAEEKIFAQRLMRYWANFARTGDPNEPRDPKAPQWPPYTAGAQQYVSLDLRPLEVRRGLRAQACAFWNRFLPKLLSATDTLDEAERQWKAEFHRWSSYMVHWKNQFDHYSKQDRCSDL
Summary of the method: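 Actives from a duplicate single-point screen (25 uM) were followed up in concentration series. Enzyme activity read by absorbance (colorimetric) 0.33 hour after dosing, cell-free, normalized to DMSO, with loss of signal scored.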

[17] = target: rat Acetylcholinesterase (AChE), Ache (gene 83817) (UniProt P37136); assay: NVS_ENZ_rAChE: NovaScreen (NVS) Enzymatic Assay for rat Acetylcholinesterase (AChE) (AID 2283233)
Summary of the method: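 Compounds first screened at 25 uM in duplicate, then those passing threshold tested in concentration series up to 50 uM, against AChE from rat brain membranes. Enzyme activity read by absorbance at 0.33 h; inhibition scored versus DMSO.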

[18] = target: Bile acid receptor (Homo sapiens) (UniProt Q96RI1); assay: NVS_NR_hFXR_Agonist: NovaScreen (NVS) Nuclear Receptor Binding Assay for human Farnesoid X Receptor Agonism (FXR) (AID 2283347)
Summary of the method: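 Agonist-mode FXR assay read by time-resolved FRET 1 h after compound addition, using isolated human receptor protein without cells. Duplicate 25 uM single-point primary screen, concentration series for confirmed actives; DMSO as baseline.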

[19] = target: Voltage-dependent N-type calcium channel subunit alpha-1B (Rattus norvegicus) (UniProt Q02294); assay: NVS_IC_rCaChN: NovaScreen (NVS) Ion Channel Assay for rat Calcium Channel, Type N (CaChN) (AID 2283317)
[20] = target: Norway rat Vesicular Monoamine Transporter (VMAT2), neurotransmitter transporter, Slc18a2 (gene 25549) (UniProt Q01827); assay: NVS_TR_rVMAT2: NovaScreen (NVS) Transporter Assay for Norway rat Vesicular Monoamine Transporter (VMAT2), neurotransmitter transporter (AID 2283376);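 also: actives lower the bound radioligand signal below the DMSO level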
Summary of the method: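 Using rat forebrain membranes, specific radioligand binding to VMAT2 was measured by filtration and scintillation counting after 1 hour. Chemicals screened at 25 uM in duplicate, actives retested in concentration series, DMSO baseline.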

[21] = target: rat Monoamine Oxidase, MAO-B, Central (MAOBC), Maob (gene 25750) (UniProt P19643); assay: NVS_ENZ_rMAOBC: NovaScreen (NVS) Enzymatic Assay for rat Monoamine Oxidase, MAO-B, Central (MAOBC) (AID 2283238)
Summary of the method: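 Actives from a duplicate 25 uM screen went on to singleton concentration-response with a 50 uM maximum. Enzyme source was rat brain tissue MAO-B, assayed cell-free. Radiolabelled product was counted by scintillation 1.17 h post-dose, with signal loss relative to DMSO.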

[22] = target: human Androgen Receptor (AR), AR (gene 367) (UniProt P10275); assay: ATG_hAR_XSP1: Attagene TRANS-FACTORIAL Multi-Species (XSP1) HepG2 Assay for human Androgen Receptor (AR) (AID 2283785)
Description: ATG_XSP1_multi-species_TRANS is a cell-based, multiplexed assay created by modifying the existing Attagene TRANS-FACTORIAL system to include a panel of nuclear receptors from some or all the following species: human (Homo sapiens), mouse (Mus musculus), frog (Xenopus laevis), zebrafish (Danio rerio), chicken (Gallus gallus), and turtle (Chrysemys picta). The ECOTOX-FACTORIAL format uses HepG2, a human liver cell line, with measurements taken at 24 hours after chemical dosing in a 24-well plate. Xsp1 included 3 nM 6-alpha-fluorotestosterone to partially stimulate the androgen receptor.ATG_hAR_XSP1 is one of 29 assay components measured or calculated from the ATG_XSP1_multi-species_TRANS assay. It is designed to make measurements of mRNA induction, a form of inducible reporter, as detected with fluorescence intensity signals by Reverse transcription polymerase chain reaction (RT-PCR) and Capillary electrophoresis technology.The assay endpoint ATG_hAR_XSP1 was analyzed in the positive analysis fitting direction relative to DMSO as the negative control and baseline of activity. […] Furthermore, this assay endpoint can be referred to as a primary readout, because this assay has produced multiple assay endpoints where this one serves a reporter gene function. […]

[23] = target: human Ephrin type-A Receptor 2 (EphA2), EPHA2 (gene 1969) (UniProt P29317); assay: NVS_ENZ_hEphA2: NovaScreen (NVS) Enzymatic Assay for human Ephrin type-A Receptor 2 (EphA2) (AID 2283155)
Summary of the method: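 Enzyme activity of recombinant EphA2 read by fluorescence after mobility-shift separation, 1 h after dosing. Chemicals first tested at 25 uM (duplicate); those passing threshold run as concentration series, top 50 uM, single replicate, relative to DMSO.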

Measured: AC50

Cc1ccc(-c2cc(C(F)(F)F)nn2-c2ccc(S(N)(=O)=O)cc2)cc1
inactive: [1] | [2]

CN(C)c1ccc(N=NS(=O)(=O)O)cc1
inactive: [1] | [3] | [4] | [5] | [6] | [7] | [8] | [9] | [10] | [13] | [14]
active: [11] 21.1 µM | [12] 23.8 µM

O=C(c1ccc(O)cc1O)c1ccc(O)cc1O
inactive: [1] | [8] | [12]
active: [4] 25 µM | [11] 0.935 µM | [13] 6.91 µM

Oc1cc2ccccc2c2ccccc12
inactive: [1]
active: [15] 14.6 µM | [11] 3 µM | [13] 1.2 µM

Cc1cc(CCN2CCN(c3nsc4ccccc34)CC2)cc2c1NC(=O)CC2(C)C
inactive: [1] | [16] | [4] | [8] | [17] | [11]

COCC(C)OCC(C)O (stereo not drawn)
inactive: [1] | [3] | [4] | [7] | [9] | [18]

COCCOC[C@H](CC1(C(=O)NC2CCC(C(=O)O)CC2)CCCC1)C(=O)Oc1ccc2c(c1)CCC2 (stereo partly drawn)
inactive: [1] | [4] | [2] | [10] | [19]

CCCN(C1CCN(C(=O)C2CCNCC2)CC1)[C@@H]1CCc2ccc(OC)cc2C1
inactive: [1]
active: [16] 35.2 µM

NC(=NCCCCCCN=C(N)/N=C(\N)Nc1ccc(Cl)cc1)/N=C(\N)Nc1ccc(Cl)cc1
inactive: [1] | [9] | [20]
active: [4] 11.8 µM | [13] 20.5 µM

Oc1ccc2c(c1)-c1ccccc1C2
inactive: [1] | [20]
active: [4] 32.7 µM | [11] 4.45 µM | [21] 19.6 µM | [13] 0.743 µM

O=C(O)c1ccccc1C(=O)OCc1ccccc1
inactive: [1] | [15]

CC[C@H](c1ccc(O)cc1)[C@@H](CC)c1ccc(O)cc1
inactive: [1] | [22]
active: [16] 4.88 µM | [8] 38.5 µM

N#C[C@@H]1CC(F)(F)CN1C(=O)CNC1CC2CCC(C1)N2c1ncccn1 (stereo partly drawn)
inactive: [1] | [23]
